According to ChEMBL document CHEMBL1961873, “Compounds: GSK PKIS; Assays: Nanosyn kinase panel” (2012):

Tests used:
[1] = target: Tyrosine-protein kinase Fer (Homo sapiens) (UniProt P16591); details: at 1 µM
[2] = target: Tyrosine-protein kinase Fes/Fps (Homo sapiens) (UniProt P07332); details: at 0.1 µM
[3] = target: Tyrosine-protein kinase Fes/Fps (Homo sapiens) (UniProt P07332); details: at 1 µM
[4] = target: Fibroblast growth factor receptor 1 (Homo sapiens) (UniProt P11362); details: at 0.1 µM
[5] = target: Fibroblast growth factor receptor 1 (Homo sapiens) (UniProt P11362); details: at 1 µM
[6] = target: Fibroblast growth factor receptor 2 (Homo sapiens) (UniProt P21802); details: at 0.1 µM
[7] = target: Fibroblast growth factor receptor 2 (Homo sapiens) (UniProt P21802); details: at 1 µM
[8] = target: Fibroblast growth factor receptor 3 (Homo sapiens) (UniProt P22607); details: at 0.1 µM
[9] = target: Fibroblast growth factor receptor 3 (Homo sapiens) (UniProt P22607); details: at 1 µM
[10] = target: Fibroblast growth factor receptor 4 (Homo sapiens) (UniProt P22455); details: at 0.1 µM
[11] = target: Fibroblast growth factor receptor 4 (Homo sapiens) (UniProt P22455); details: at 1 µM
[12] = target: Tyrosine-protein kinase Fgr (Homo sapiens) (UniProt P09769); details: at 0.1 µM
[13] = target: Tyrosine-protein kinase Fgr (Homo sapiens) (UniProt P09769); details: at 1 µM
[14] = target: Vascular endothelial growth factor receptor 1 (Homo sapiens) (UniProt P17948); details: at 0.1 µM
[15] = target: Vascular endothelial growth factor receptor 1 (Homo sapiens) (UniProt P17948); details: at 1 µM
[16] = target: Receptor-type tyrosine-protein kinase FLT3 (Homo sapiens) (UniProt P36888); details: at 0.1 µM
[17] = target: Receptor-type tyrosine-protein kinase FLT3 (Homo sapiens) (UniProt P36888); details: at 1 µM
[18] = tested on: T1, Receptor-type tyrosine-protein kinase FLT3 (Homo sapiens), P36888 [D835Y]; details: at 0.1 µM
T1 sequence (whole entry): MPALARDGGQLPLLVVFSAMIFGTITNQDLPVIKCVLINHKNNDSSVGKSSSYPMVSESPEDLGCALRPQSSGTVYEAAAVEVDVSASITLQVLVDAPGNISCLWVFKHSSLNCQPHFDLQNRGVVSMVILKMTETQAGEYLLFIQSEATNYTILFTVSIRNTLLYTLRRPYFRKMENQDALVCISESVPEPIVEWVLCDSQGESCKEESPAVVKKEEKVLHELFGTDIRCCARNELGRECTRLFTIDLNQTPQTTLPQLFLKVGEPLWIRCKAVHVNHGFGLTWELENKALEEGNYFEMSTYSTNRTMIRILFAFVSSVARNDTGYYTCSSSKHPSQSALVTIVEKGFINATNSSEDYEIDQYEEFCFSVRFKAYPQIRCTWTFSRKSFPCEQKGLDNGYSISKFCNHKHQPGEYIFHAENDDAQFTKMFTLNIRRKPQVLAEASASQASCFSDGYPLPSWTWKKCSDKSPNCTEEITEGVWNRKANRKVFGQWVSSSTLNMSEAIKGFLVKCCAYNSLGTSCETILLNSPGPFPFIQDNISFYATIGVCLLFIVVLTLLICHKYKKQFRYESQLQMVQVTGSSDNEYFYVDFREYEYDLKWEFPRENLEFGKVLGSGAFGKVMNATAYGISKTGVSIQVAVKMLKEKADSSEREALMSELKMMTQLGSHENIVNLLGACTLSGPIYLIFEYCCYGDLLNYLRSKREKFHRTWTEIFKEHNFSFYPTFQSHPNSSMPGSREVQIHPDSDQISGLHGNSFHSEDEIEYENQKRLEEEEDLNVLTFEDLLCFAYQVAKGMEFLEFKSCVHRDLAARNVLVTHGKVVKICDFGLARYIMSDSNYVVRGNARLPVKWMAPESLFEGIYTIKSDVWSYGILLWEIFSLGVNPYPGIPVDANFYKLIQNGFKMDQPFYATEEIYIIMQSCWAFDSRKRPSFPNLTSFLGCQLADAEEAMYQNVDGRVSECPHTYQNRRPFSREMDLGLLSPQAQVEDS

[19] = target: Non-receptor tyrosine-protein kinase TYK2 (Homo sapiens) (UniProt P29597); details: at 1 µM;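 note: values are mean percent inhibition of TYK2 kinase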
[20] = target: T2, Tyrosine-protein kinase receptor TYRO3 (Homo sapiens) (UniProt Q06418); details: at 0.1 µM;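 note: reported percentages are averaged inhibition values of TYRO3 kinase activity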
T2 sequence (whole entry): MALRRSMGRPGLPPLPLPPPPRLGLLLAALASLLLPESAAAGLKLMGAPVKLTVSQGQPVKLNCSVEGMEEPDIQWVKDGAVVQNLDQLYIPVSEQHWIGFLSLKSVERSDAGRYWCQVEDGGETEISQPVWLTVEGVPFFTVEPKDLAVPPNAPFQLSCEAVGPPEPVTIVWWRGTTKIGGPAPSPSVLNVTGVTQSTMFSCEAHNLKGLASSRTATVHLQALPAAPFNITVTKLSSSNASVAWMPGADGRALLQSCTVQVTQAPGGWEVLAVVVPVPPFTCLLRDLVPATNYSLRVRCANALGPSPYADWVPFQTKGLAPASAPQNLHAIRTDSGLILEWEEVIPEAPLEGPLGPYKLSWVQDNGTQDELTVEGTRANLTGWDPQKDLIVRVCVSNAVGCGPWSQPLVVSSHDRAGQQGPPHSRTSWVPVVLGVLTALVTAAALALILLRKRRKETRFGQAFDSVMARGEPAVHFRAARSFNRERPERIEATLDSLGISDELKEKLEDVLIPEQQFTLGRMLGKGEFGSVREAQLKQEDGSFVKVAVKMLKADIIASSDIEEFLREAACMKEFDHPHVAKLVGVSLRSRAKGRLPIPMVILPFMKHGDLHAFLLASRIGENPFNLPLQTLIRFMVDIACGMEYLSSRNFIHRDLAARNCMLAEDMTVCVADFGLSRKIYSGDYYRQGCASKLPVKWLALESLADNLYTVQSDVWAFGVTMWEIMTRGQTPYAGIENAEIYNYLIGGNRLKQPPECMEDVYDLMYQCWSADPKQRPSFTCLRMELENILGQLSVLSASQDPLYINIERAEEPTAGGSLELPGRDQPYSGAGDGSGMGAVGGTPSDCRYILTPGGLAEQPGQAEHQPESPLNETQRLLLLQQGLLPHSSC

Sequence of Fibroblast growth factor receptor 1 (Homo sapiens) (P11362 22-822 limits assumed): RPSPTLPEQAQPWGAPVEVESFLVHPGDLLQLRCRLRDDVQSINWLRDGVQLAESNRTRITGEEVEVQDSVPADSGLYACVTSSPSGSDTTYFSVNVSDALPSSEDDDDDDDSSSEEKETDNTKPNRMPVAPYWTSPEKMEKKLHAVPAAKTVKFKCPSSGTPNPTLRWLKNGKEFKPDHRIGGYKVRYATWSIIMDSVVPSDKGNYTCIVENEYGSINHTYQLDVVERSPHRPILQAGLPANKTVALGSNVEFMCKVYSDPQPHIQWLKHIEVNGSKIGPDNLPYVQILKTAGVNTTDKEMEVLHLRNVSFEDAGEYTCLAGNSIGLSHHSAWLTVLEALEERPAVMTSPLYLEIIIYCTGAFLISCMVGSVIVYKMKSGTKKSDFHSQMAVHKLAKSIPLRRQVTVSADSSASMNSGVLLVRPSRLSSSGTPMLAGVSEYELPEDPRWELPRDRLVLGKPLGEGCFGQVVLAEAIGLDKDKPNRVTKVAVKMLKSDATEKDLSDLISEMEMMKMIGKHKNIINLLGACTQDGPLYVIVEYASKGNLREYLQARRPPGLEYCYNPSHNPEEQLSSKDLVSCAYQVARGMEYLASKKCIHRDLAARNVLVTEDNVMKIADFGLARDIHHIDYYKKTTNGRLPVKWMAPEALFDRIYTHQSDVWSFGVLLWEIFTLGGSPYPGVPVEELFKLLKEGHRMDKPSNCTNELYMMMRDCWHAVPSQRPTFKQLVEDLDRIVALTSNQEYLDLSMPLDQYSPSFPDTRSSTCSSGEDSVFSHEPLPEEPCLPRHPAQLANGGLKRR
Sequence of Non-receptor tyrosine-protein kinase TYK2 (Homo sapiens) (P29597 whole entry): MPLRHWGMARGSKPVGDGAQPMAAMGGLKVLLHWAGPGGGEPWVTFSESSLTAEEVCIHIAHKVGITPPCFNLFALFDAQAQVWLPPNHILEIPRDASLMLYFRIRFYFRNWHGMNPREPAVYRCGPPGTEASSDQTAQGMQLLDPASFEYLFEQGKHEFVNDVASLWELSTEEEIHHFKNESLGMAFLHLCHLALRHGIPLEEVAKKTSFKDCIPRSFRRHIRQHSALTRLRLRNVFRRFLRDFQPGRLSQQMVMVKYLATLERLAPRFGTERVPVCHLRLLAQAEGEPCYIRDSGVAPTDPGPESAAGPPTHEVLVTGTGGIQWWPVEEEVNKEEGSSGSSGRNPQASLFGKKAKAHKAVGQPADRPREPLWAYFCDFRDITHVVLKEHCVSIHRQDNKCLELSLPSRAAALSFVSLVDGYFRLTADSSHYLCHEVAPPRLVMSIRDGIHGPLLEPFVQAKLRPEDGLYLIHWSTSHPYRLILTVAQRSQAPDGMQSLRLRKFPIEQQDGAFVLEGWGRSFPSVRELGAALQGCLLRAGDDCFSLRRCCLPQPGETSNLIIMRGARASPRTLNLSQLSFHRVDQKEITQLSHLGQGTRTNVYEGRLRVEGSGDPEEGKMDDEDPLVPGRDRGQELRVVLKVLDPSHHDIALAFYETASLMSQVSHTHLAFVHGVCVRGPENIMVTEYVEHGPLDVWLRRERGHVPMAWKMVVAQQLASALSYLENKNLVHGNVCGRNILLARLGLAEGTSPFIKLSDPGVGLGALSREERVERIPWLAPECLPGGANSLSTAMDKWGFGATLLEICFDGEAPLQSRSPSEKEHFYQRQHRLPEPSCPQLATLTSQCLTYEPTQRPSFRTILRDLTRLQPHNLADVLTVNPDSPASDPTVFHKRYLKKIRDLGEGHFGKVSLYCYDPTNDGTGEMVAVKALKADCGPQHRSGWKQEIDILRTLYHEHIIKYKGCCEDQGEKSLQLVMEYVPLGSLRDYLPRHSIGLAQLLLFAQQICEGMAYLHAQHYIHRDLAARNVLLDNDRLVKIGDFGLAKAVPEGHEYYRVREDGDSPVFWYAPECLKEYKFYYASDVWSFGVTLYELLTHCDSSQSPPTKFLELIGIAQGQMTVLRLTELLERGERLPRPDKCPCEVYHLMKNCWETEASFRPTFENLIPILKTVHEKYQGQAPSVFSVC
Sequence of Fibroblast growth factor receptor 4 (Homo sapiens) (P22455 22-802 limits assumed): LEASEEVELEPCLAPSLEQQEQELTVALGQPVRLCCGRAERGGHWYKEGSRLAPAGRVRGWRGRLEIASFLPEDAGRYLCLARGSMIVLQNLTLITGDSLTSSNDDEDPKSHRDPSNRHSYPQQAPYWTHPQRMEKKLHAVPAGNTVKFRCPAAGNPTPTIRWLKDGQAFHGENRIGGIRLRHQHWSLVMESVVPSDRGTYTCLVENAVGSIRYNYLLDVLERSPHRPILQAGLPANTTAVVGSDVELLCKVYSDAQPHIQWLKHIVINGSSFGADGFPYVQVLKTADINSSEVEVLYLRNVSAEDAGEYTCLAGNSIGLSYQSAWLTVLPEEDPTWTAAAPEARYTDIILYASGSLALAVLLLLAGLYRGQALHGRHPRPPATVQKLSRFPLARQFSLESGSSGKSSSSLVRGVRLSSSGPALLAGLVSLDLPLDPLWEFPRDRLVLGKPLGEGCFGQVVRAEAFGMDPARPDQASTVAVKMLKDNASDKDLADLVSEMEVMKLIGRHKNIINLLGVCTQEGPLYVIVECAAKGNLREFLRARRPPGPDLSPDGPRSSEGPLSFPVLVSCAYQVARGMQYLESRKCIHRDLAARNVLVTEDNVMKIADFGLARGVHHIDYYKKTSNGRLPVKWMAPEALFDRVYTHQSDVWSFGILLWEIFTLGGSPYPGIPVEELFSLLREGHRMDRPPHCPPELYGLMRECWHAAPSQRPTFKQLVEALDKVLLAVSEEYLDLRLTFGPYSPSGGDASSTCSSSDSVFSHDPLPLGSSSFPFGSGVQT
Sequence of Tyrosine-protein kinase Fes/Fps (Homo sapiens) (P07332 whole entry): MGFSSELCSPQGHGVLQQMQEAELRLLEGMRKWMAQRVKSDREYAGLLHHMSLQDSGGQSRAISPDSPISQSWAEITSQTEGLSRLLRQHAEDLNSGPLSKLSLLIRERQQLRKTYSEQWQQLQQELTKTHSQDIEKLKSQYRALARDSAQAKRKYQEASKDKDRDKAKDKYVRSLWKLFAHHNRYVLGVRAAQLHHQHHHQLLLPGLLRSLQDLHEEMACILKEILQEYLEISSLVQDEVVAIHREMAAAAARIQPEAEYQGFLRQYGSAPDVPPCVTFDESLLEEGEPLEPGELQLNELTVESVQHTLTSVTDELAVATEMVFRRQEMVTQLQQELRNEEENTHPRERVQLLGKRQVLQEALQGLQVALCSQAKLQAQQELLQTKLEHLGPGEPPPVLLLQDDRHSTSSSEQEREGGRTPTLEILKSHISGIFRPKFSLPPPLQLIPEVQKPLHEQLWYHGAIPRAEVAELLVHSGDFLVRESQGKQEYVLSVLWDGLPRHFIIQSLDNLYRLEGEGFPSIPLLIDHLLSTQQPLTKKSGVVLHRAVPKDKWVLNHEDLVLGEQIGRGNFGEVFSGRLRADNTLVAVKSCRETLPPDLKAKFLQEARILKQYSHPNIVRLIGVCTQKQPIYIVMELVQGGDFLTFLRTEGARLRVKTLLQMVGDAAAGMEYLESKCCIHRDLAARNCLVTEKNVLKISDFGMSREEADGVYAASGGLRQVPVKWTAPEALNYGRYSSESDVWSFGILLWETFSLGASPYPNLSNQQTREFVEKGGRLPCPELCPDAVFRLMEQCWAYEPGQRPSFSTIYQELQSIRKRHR
Sequence of Tyrosine-protein kinase Fgr (Homo sapiens) (P09769 2-529 limits assumed): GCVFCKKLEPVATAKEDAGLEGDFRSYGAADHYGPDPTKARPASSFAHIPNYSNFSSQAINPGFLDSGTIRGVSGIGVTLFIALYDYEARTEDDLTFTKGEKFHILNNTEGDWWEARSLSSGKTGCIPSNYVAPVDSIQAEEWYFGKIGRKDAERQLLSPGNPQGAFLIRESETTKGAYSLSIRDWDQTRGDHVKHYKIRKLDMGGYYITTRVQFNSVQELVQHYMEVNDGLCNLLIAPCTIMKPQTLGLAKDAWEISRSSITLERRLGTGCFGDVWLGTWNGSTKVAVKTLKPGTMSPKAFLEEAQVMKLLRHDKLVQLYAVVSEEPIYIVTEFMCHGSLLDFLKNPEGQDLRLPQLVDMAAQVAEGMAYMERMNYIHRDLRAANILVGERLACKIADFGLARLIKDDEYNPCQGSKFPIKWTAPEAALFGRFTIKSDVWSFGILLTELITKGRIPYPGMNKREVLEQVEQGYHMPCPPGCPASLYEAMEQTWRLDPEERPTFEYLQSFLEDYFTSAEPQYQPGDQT
Sequence of Tyrosine-protein kinase Fer (Homo sapiens) (P16591 whole entry, looked up): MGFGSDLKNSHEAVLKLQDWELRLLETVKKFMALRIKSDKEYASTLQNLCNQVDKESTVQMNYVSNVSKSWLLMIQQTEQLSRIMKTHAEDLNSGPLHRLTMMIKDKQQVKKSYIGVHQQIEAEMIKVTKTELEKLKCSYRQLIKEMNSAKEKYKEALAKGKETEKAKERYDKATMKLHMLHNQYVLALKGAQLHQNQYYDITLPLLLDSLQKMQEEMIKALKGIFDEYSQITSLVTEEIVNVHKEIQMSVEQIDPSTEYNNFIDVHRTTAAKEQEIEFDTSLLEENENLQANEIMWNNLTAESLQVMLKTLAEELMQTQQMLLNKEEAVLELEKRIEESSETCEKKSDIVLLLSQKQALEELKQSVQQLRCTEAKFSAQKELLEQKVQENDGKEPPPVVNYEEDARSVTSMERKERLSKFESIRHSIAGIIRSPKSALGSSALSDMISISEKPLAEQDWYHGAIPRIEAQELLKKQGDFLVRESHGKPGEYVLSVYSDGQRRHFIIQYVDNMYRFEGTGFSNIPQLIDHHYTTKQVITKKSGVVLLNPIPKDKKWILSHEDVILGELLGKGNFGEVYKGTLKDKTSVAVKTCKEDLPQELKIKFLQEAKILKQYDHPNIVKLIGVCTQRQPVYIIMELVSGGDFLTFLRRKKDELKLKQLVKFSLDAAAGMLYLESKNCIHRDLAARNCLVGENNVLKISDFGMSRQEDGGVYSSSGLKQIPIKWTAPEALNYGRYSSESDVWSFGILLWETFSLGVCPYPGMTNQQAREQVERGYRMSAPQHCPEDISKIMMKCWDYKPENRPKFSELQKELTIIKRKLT

SMILES	inhibition [1]	inhibition [2]	inhibition [3]	inhibition [4]	inhibition [5]	inhibition [6]	inhibition [7]	inhibition [8]	inhibition [9]	inhibition [10]	inhibition [11]	inhibition [12]	inhibition [13]	inhibition [14]	inhibition [15]	inhibition [16]	inhibition [17]	inhibition [18]	inhibition [19]	inhibition [20]
Cc1ccc(C(=O)NC(C)C)cc1-c1ccc(C(=O)NCC2CC2)cc1	-1.61%	-2.77%	-3%	-5.37%	-2.8%	-4.22%	-3.57%	-4.95%	-3.57%	1.18%	0.47%	-1.7%	-1.1%	0.43%	-1.81%	-4.25%	-1.66%	-1.15%	2.94%	-2.22%
c1ccc(Oc2ccc(Nc3ncc(-c4ccccc4)o3)cc2)cc1	1.64%	0.55%	0.4%	-1.76%	2.11%	1.12%	3.49%	4.41%	4.9%	2.77%	3.31%	1.2%	4.81%	1.53%	4.46%	2.44%	13.3%	0.51%	-0.96%	2.18%
COc1ccc2cc(-c3c(-c4ccncc4)nc(-c4ccc(S(C)(=O)=O)cc4C)n3C)ccc2c1	6.59%	3.14%	3.35%	2.35%	6.54%	3.92%	6.16%	4.02%	6.07%	-7.02%	2.96%	3.77%	4.62%	0.91%	2.09%	1.65%	1%	-1.54%	-1.13%	2.19%
COc1cc(Nc2ncc3c(C)nc(-c4cccc(Oc5ccccc5)c4)n3n2)cc(OC)c1OC	7.1%	2.66%	3.2%	2.41%	-0.38%	0.66%	5.14%	3.25%	3.03%	1.38%	1.97%	0.02%	4.22%	0.68%	2.1%	3.86%	28.5%	3.72%	-3.18%	2%
COc1ccc2ncn(-c3cc(O[C@H](C)c4ccccc4Cl)c(C(N)=O)s3)c2c1	3.7%	2.74%	1.59%	-0.72%	4.65%	-0.16%	5.18%	1.57%	4.59%	-1.86%	-2.23%	2.3%	3.06%	0.27%	3.7%	-1.31%	4.52%	2.46%	-5.78%	3.88%
CCN(CC)Cc1ccc(Nc2nccc(-c3cnn4ncccc34)n2)cc1	15.5%	5.99%	28%	1.77%	11.6%	4.18%	8.8%	2.66%	5.35%	-1.71%	-3.39%	2.7%	11.3%	3.62%	16.2%	7.95%	47.7%	-3.04%	11.6%	4.07%
N#Cc1ccc(Oc2nccc(-c3c(-c4ccc(F)cc4)ncn3C3CCNCC3)n2)cc1	4.07%	4.54%	4.03%	-0.69%	5.45%	3.13%	6.84%	3.14%	5.22%	0.73%	-0.84%	3.69%	6.62%	-0.44%	-0.67%	-0.97%	3.98%	-7.02%	-0.38%	2.69%
COc1cc(Nc2ncc3c(C)nc(-c4cccc(C(F)(F)F)c4)n3n2)cc(OC)c1OC	16.6%	2.74%	4.66%	0.79%	3.96%	1.87%	10.6%	3.25%	4.79%	0.66%	0.75%	7.22%	14%	2.19%	5.18%	6.14%	36.3%	3.11%	-1.24%	4.04%
Fc1ccc(-c2ncn(C3CCNCC3)c2-c2ccnc(Oc3ccc(Oc4ccccc4)cc3)n2)cc1	5.54%	3.48%	4.42%	6.98%	2.81%	6.96%	5.56%	7.61%	5.27%	-7.37%	3.31%	-0.13%	4.83%	-0.48%	3.29%	2.97%	1.85%	-3.32%	-3.59%	1.47%
CN(C)CCCNc1nccc(-c2c(-c3ccc(F)cc3)nn3cc(C(F)(F)F)ccc23)n1	1.37%	0.87%	1.2%	0.95%	0.04%	-2.72%	0.99%	-1.5%	-0.97%	-3.68%	-0.45%	1.41%	9.12%	0.51%	1.19%	0.5%	4.18%	-2.41%	-0.14%	1.1%
CNC(=O)c1cncc(/C=C/c2c(C)cccc2C)c1	3.37%	-0.51%	-0.68%	-3.96%	-3.96%	-3.46%	-2.09%	-2.67%	-3.86%	-4.63%	-4.47%	6.6%	29.6%	1.75%	1.51%	-1.59%	1.3%	3.49%	0.52%	0.85%
CCc1ccc(Oc2nccc(-c3c(-c4ccc(F)cc4)ncn3C3CCNCC3)n2)cc1	3.15%	3.41%	3.8%	7.59%	4.77%	9.05%	5.8%	7.97%	5%	7.02%	1.42%	2.39%	6.95%	2.69%	3.25%	5.16%	5.11%	-2.28%	-1.9%	1.15%
NC(=O)c1ccc(Oc2nccc(-c3c(-c4ccc(F)cc4)ncn3C3CCNCC3)n2)cc1	10.6%	4.82%	4.5%	5.23%	8.19%	11.3%	8.04%	11%	6.64%	5.18%	3.45%	1.87%	3.62%	0.89%	-0.43%	2.76%	4.78%	0.27%	-4.56%	2.41%
